# Most compounds without a hit are left out; they make up all but 4.2% or so of the library.
# TIM10 inh: TIM10 yeast growth inhibition; inhibition, % at 10 µM; actives 1.4% (n = 330,000); S. cerevisiae TIM10 strain growth, BacTiter-Glo luminescence, 24 h;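 active = inhibition of 40% or more at the single tested concentration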;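 also: wild-type TIM10 isogenic control strain grown at permissive 25 °C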
# V-ATPase pH: alters yeast V-ATPase proton transport. S. cerevisiae, pHLuorin cytosolic pH fluorescence. response, % at 10 µM. actives 0.37% (n = 350,000); in the data active = response mostly above about 7.3%, no sharp cut-off; inactive = mostly below about 5.4%; also: actives read high
# NLRP3 yeast inh: blocks the NALP3 inflammasome reconstituted in yeast; actives 0.39% (n = 330,000); inhibition, % at 10 µM; Yeast reconstituted NLRP3/ASC/caspase-1, beta-gal luminescence, 24 h;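 active = inhibition of 50% or more; inactive = inhibition below 50%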;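 also: plate controls were induced DMSO wells for no effect and uninduced yeast grown without galactose for full effect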
# tim23-1 inh: growth inhibitors of tim23-1 mutant yeast; actives 1.3% (n = 330,000); S. cerevisiae tim23-1 growth, BacTiter-Glo luminescence, 24 h; inhibition, % at 20 µM; AID 463212;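 active = growth inhibition of the mutant yeast at or above 50%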;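 also: temperature-sensitive mutant grown at 25 °C; plate controls were DMSO-treated mutant yeast for no effect and medium wells lacking yeast for full effect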
# tim10-1 inh: inhibits growth of tim10-1 mutant yeast; S. cerevisiae tim10-1 ts strain growth, BacTiter-Glo, 24 h; inhibition, % at 20 µM; actives 2.2% (n = 330,000);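 active = inhibition of at least 40%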;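 also: mutant grown at 25 °C; 0% = DMSO wells with yeast and 100% = wells holding no yeast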
# NALP1 yeast inh: blocks the NALP1 inflammasome reconstituted in yeast; S. cerevisiae NALP1/ASC/caspase-1 growth, X-gal OD620, 72 h; inhibition, % at 10 µM; actives 0.61% (n = 280,000); AID 2071; in the data active = inhibition mostly above about 24%, no sharp cut-off; inactive = mostly below about 32%
# tim10-1 conf: tim10-1 yeast growth inhibition, confirmed; shares compounds with tim10-1 inh; S. cerevisiae tim10-1 ts strain growth, BacTiter-Glo, 24 h; inhibition, % at 20 µM; actives 56% (n = 7,400); AID 463213;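 active = inhibition of yeast growth at or above a set limit in either of two repeat tests at 20 µM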;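 also: tim10-1 mutant grown at permissive 25 °C to find synthetic lethal compounds; 0% = DMSO yeast wells and 100% = medium wells without yeast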
# TIM10 conf: confirmation of TIM10 yeast growth inhibitors | S. cerevisiae tim10 strain growth, BacTiter-Glo luminescence, 24 h | actives 63% (n = 4,600) | shares compounds with TIM10 inh | inhibition, % at 10 µM;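 active = inhibition of yeast growth at or above a set limit in either of two replicates at 10 µM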;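 also: this counterscreen used the strain with wild-type TIM10; 0% = yeast with DMSO and 100% = medium wells lacking yeast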
# tim23-1 confirm: confirmation of tim23-1 mutant yeast growth inhibitors. shares compounds with tim23-1 inh. S. cerevisiae tim23-1 growth, BacTiter-Glo luminescence, 24 h. inhibition, % at 20 µM. actives 83% (n = 4,400). AID 463218;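 active = inhibition above about 39% in either of two replicate wells at 20 µM, limit read from the data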;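 also: temperature-sensitive tim23-1 mutant grown at 25 °C; 0% = DMSO wells with yeast and 100% = medium wells without yeast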
# The depositor's hits bear a star; x = no result given.
SMILES,TIM10 inh,V-ATPase pH,NLRP3 yeast inh,tim23-1 inh,tim10-1 inh,NALP1 yeast inh,tim10-1 conf,TIM10 conf,tim23-1 confirm
CCCCc1c(C)nc2ccccc2c1SCCC(=O)O,-12,-3,24,8,-14,1,x,x,x
CCOC(=O)c1c(-c2ccccc2Cl)csc1NC(=O)c1cc(S(=O)(=O)N2CCOCC2)ccc1C,28,-1,4,7,14,27,x,x,x
FC(F)Sc1ccc(NC(=S)NCc2ccccc2)cc1,56*,-2,17,44,48*,8,41*,44*,x
Oc1c(Br)cc(Br)cc1/C=N/c1nc2c(s1)CCCC2,42*,0,30,76*,53*,x,28,30,91*
O=C(Cc1c(F)cccc1Cl)OCC(=O)N1CCN(c2ccccc2)CC1,5,4,24,16,5,x,x,x,x
O=C(COC(=O)CCN1C(=O)/C(=C\C=C\c2ccccc2)SC1=S)Nc1ccc(Br)cc1,43*,-1,10,54*,49*,26,40*,51*,74*
CN1CCN(c2nc(-c3ccncc3)nc3ccccc23)CC1,-5,-4,9,-4,11,-26,x,x,x
COC(=O)COc1ccc(-c2ccccc2)cc1C=O,73*,1,16,65*,66*,20,60*,73*,83*
O=C(Nc1ccccc1C(=O)N/N=C/c1ccncc1)c1ccccc1,62*,0,-3,77*,68*,1,68*,36*,70*
O=C(Nc1n[nH]c(C(F)(F)F)n1)C1CC1,-14,2,15,5,2,-5,x,x,x
CCC(C)(C(=O)NC1CCCCC1)N(Cc1cccs1)C(=O)c1ccc(=O)[nH]c1 (centres undefined),4,1,2,11,3,19,x,x,x
N/C(=N\OC(=O)CCc1ccccc1)c1cccc(Br)c1,63*,4,10,81*,70*,2,64*,60*,76*
CC(=O)NNC(=S)NC(=O)c1ccc(C)cc1,11,8,18,-64,15,-10,x,x,x
S=C(NN=C1CCCCCC1)Nc1ccc(Cl)cc1,33,7,13,25,32,3,x,x,x
CCCCCCCCCCC[N+](C)(C)CC/C=C1/c2ccccc2Sc2ccc(Cl)cc21,82*,10,14,89*,98*,14,97*,82*,94*
Cc1cc2sc3nc(=O)n(-c4ccccc4)c(=O)n3c2cc1C,23,0,6,0,22,x,x,x,x
CCOc1ccccc1NC(=O)C1CCC(=O)N1S(=O)(=O)c1ccc(C)cc1 (centres undefined),-3,-2,0,15,-1,12,x,x,x
CN1c2ccccc2C(C)(C)C12C=Cc1cc(O)ccc1O2 (centres undefined),43*,-2,16,55*,52*,-7,41*,42*,52*
CC12CCC(C/C1=N\OC(=O)c1ccc(F)cc1)C2(C)C (centres undefined),71*,0,3,71*,66*,-65,64*,67*,78*
COc1ccccc1N1CCN(C(=O)CCCn2nc(C)c([N+](=O)[O-])c2C)CC1,10,1,1,6,5,15,x,x,x
O=C(C[C@@H]1C/C=C\CCCC(=O)OC[C@@H]2CCCN2C1=O)N[C@@H](CO)Cc1ccccc1,-4,1,3,14,6,x,x,x,x
COc1cccc(C=NCCCN=Cc2cccc(OC)c2O)c1O,7,-1,1,29,9,-12,x,x,x
CCN(CC)Cc1cc2[nH]c3c4ccc(Cl)cc4ncc3c2cc1OC,68*,0,10,34,57*,0,50*,35*,x
Cc1cc(-c2nnc(-c3ccccc3)c(-c3ccccc3)n2)c(C)o1,52*,1,-3,49,48*,-1,46*,30,x
CNC(=O)c1ccsc1NC(=O)c1ccc2c(c1)CCCC2,54*,5,14,63*,49*,23,30*,47*,72*
SMILES,TIM10 inh,V-ATPase pH,NLRP3 yeast inh,tim23-1 inh,tim10-1 inh,NALP1 yeast inh,tim10-1 conf,TIM10 conf,tim23-1 confirm
COc1ccc2noc3c2c1C(=O)c1ccccc1-3,39,0,5,69*,61*,x,71*,x,72*
COc1cccc(NC=C2C(=O)OC3(CCCCC3)OC2=O)c1,58*,7,23,74*,66*,17,70*,72*,74*
C=CCOC(=O)C(C#N)c1nc2ccccc2nc1N1CCN(c2ccccc2OC)CC1 (centres undefined),16,-1,14,29,31,12,x,x,x
O=c1[nH]c(SCc2ccccc2Cl)nc2c1CCC2,22,2,22,30,24,-9,x,x,x
COc1ccc(-c2cc(C(=O)N3CCCC3)no2)cc1,-13,-2,35,14,8,9,x,x,x
O=C(COC(=O)c1ccc2c(c1[N+](=O)[O-])C(=O)c1ccccc1C2=O)NC1CC1,60*,-5,16,76*,80*,4,64*,46*,73*
CCOC(=O)/C(=C\c1ccc(N2CCC(c3ccccc3)=N2)cc1)C(C)=O,x,8,x,x,x,x,x,x,x
CCOc1ccccc1C(=O)N/N=C/c1coc2ccc(Cl)cc2c1=O,71*,-3,-12,68*,67*,-6,54*,22,69*
N#C/C(=C\c1cccc(NC(=O)c2ccccc2Cl)c1)C(=O)NCCc1ccccc1,57*,1,8,60*,66*,30,61*,4,57*
O=c1cc(C(Cl)(Cl)Cl)oc2c1ccc1ccccc12,30,-3,22,52*,44*,3,25,x,49*
CCCOc1ccc2c(c1)C(=NN=C(N)N)c1cc(OCCC)ccc1-2,32,4,28,62*,76*,12,38*,x,33
CCCCN(C(=O)CSCc1c(C)noc1C)c1c(N)n(CCCC)c(=O)[nH]c1=O,-2,-3,1,0,-10,x,x,x,x
COc1ccc(-c2csc(NC(=O)CSCC(=O)Nc3cc(C)on3)n2)cc1,8,-5,12,7,1,x,x,x,x
CCCN1CCC(NC(=O)C2CC=CCC2C(=O)O)CC1 (centres undefined),0,-2,16,5,5,12,x,x,x
O=C(Nc1cc(C(F)(F)F)ccc1-n1cncn1)c1ccc([N+](=O)[O-])o1,47*,-2,13,54*,73*,x,64*,57*,-16
Clc1cccc(/C(Cc2nc3ccccc3[nH]2)=N\Nc2ccccc2)c1,65*,-2,4,59*,46*,14,30,5,22
O=c1cc(CN2CCc3ccccc32)c2ccc(O)cc2o1,20,0,-3,51*,44*,8,32*,x,48*

# Assay outcomes (PubChem)
